Inconclusive results are not listed. A number with no mark means an inactive call. Calls come from the whole dose curve; as a rule, active = well fitted curve in the direction sought with a large enough effect (not every such curve was filed as active); inconclusive = small, poorly fitted or top-dose-only effect, or effect the other way, or another doubt; inactive = no such curve, though single readings can be large or run the other way.
Assay: Cell viability assay for measurement of the protective activity of small molecules against cell death caused by Zika virus infection in human neural progenitor cells (hNPCs);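 note: 0% = ZIKV-infected cells without compound and 100% = uninfected cells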
Conditions: hNPC ZIKV-induced death protection, ATP luminescence, 72 h; series mostly up to 46.1 µM; protection, negative = more death: at the top concentration
Outline: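 Luminescent ATP content after 72 h ZIKV infection (2 FFU/cell) of hNPCs, compounds added 1 h before virus. Protection expressed as percent inhibition of the infection-induced drop in cell viability.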

Row | Structure (SMILES) | protection, negative = more death
1 | O=c1oc2cc(O)ccc2s1 | -37.6%
2 | Cc1ccc2c(n1)Oc1ccc(C(C)C(=O)OCC(=O)N(C)C)cc1C2 (stereo not given) | -34.7%
3 | CC(O)=C(C#N)C(=O)Nc1ccc(C(F)(F)F)cc1 | -61.6%
4 | C[C@@H]1CCN(C(=O)CC#N)C[C@H]1N(C)c1ncnc2[nH]ccc12 | 8.69%
5 | Cc1oncc1C(=O)Nc1ccc(C(F)(F)F)cc1 | -51.4%
6 | CCOCCOC(=O)/C=C/c1ccc(OC)cc1 | -28.4%
7 | Nc1ncnc2c1ncn2[C@@H]1O[C@@H](CO)[C@H](O)[C@H]1O | -14.4% [at 23.8 µM]
8 | Oc1ccc(/C=C/c2cc(O)cc(O)c2)cc1 | -73.8%
9 | O=C(CS)Nc1ccccc1 | -49.6%
10 | Nc1ccc(-c2ccc3ccccc3n2)cc1 | -48.7%

Reference: PubChem BioAssay AID1224852 (National Center for Advancing Translational Sciences (NCATS), 2016)
